Screening data deposited in PubChem by The Scripps Research Institute Molecular Screening Center.
Rows were chosen to be rich in hits. Some 4.6% of all compounds tested hit in one or more screens of this group.
hgDAF-12 ag: H. glycines DAF-12 receptor agonists, primary screen, cell-based, luminescence, HEK293, GAL4 fusion, UAS-luciferase | actives 1.8% (n = 370,000) | HEK293 GAL4-hgDAF12 UAS-luciferase reporter, agonist luminescence; normalized to butyrate control | activation, % at 6.8 µM;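 active = activation above a cutoff set at the mean of all screened compounds plus 3 SD, cut at about 10% in these data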;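 note: 0% = DMSO wells and 100% = sodium butyrate wells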
DAX1 inh-1: DAX1 (NR0B1) inhibitors on StAR promoter, primary screen, cell-based, luminescence, SF-1 (NR5A1), full-length DAX-1 | inhibition, % at 6.8 µM | HEK293T StAR-luciferase reporter, SF-1/DAX-1 repression relief | actives 1.1% (n = 370,000) | AID 652010, 2013;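 active = inhibition above the mean over all tested compounds plus 3 SD, cut at about 3.6% in these data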;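 note: 0% = DAX-1 cells with DMSO and 100% = cells lacking DAX-1 with DMSO; higher inhibition means more luminescence from relief of DAX-1 repression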
ssDAF-12 act: S. stercoralis DAF-12 nuclear receptor activators, primary screen, cell-based, luminescence, HEK293, GRIP1 co-expression, lit1-tk-luc; AID 652126, 2013; actives 1% (n = 370,000); HEK293 ssDAF-12/GRIP1 lit1-tk-luc reporter; % of 3 µM dafachronic acid response; Nuclear hormone receptor DAF-12 (Strongyloides stercoralis); activation, % at 6.8 µM;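 active = activation above the mean over all tested compounds plus 3 SD, cut at about 0.9% in these data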;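 note: 0% = DMSO-only wells and 100% = 3 µM delta7-dafachronic acid wells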
Wee1 stabilizer: Wee1 degradation inhibitors, primary screen, cell-based, HeLa, Wee1K328M-luciferase, luminescence; Wee1-like protein kinase (Homo sapiens), P30291; AID 1321, 2008; reporter increase, % at 5 µM; HeLa Luc-Wee1K328M stability; 100% = proteasome inhibitor MG132 effect; actives 1.2% (n = 220,000);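 active = activation above the mean of all tested compounds plus 3 SD, set per screening run, cut at about 8.8% in these data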;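 note: cells exposed to compound for 20 h before luminescence read; 0% = DMSO alone and 100% = MG132 at 30 µM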
DAX1 inh-2: DAX1 (NR0B1) inhibitors, primary screen, cell-based, HEK293, Gal4-DAX1, luciferase luminescence; actives 0.99% (n = 340,000); inhibition, % at 6.75 µM; AID 504766, 2011; Nuclear receptor subfamily 0 group B member 1 (Homo sapiens), P51843; HEK293 Gal4-DAX1 luciferase reporter;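 active = inhibition above the mean over all tested compounds plus 3 SD, cut at about 4.2% in these data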;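 note: 0% = DAX1-transfected cells with DMSO and 100% = empty-vector control cells with DMSO; inhibition shows as a rise in luminescence from relieved DAX1 repression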
Target sequence (P51843 207-470 limits assumed): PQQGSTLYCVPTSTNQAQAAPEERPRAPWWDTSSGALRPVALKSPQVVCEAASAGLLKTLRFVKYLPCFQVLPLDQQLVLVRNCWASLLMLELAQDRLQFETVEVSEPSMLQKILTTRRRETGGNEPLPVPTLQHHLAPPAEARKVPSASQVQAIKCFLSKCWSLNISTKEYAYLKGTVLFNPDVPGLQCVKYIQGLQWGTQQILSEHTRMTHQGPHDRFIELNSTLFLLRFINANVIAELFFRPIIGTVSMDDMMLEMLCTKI
hcDAF-12 act: H. contortus DAF-12 nuclear receptor activators, primary screen, cell-based, luminescence, HEK293, lit1-tk-luc reporter; AID 652067, 2013; activation, % at 6.8 µM; HEK293 hcDAF-12 lit1-tk-luc reporter; 0% DMSO, 100% Δ7-dafachronic acid; actives 1.4% (n = 370,000);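 active = activation above the mean of all tested compounds plus 3 SD, cut at about 5.5% in these data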;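 note: 100% = response to 3 µM Δ7-dafachronic acid high control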
LXRb hcDAF ctr: LXR agonists, Gal4 luciferase reporter, confirmation, counter-screen for hcDAF-12 agonist project, cell-based, luminescence, HEK293, H. contortus campaign. activation, % at 6.8 µM. 3,400 tested, under 10 active. shares compounds with hcDAF-12 act. HEK293 Gal4-LXR tk-luc reporter, 24 h; normalized: DMSO 0%, positive control 100%;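 active = mean percent activation of the reporter above a cutoff set as the average over tested compounds plus their standard deviation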
Target sequence (P55055 whole entry, looked up, the tested form may be a part): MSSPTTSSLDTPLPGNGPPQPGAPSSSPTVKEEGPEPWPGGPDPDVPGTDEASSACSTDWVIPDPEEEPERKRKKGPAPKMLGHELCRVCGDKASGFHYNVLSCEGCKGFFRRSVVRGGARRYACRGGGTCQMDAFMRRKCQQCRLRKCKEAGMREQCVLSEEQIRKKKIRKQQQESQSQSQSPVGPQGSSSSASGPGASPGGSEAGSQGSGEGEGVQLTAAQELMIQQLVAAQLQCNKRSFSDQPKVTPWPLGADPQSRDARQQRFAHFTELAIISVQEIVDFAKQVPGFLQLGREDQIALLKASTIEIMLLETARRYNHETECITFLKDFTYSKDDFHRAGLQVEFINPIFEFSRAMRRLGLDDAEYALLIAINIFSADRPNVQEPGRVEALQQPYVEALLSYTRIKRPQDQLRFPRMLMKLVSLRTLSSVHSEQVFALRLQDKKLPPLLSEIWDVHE
hcDAF12 ag: H. contortus DAF-12 receptor agonists, confirmation, cell-based, luminescence, HEK293, lit1-tk-luc, triplicate | activation, % at 6.8 µM | HEK293 hcDAF-12 lit1-tk-luc reporter; % of Δ7-dafachronic acid response | shares compounds with hcDAF-12 act | actives 61% (n = 3,400);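 active = mean activation across triplicate tests above the threshold derived from the earlier primary screen, cut at about 5.5% in these data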;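 note: 0% = DMSO only wells and 100% = 3 µM Δ7-dafachronic acid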
Numbers without * were called inactive; . = no result given.

SMILES | hgDAF-12 ag | DAX1 inh-1 | ssDAF-12 act | Wee1 stabilizer | DAX1 inh-2 | hcDAF-12 act | LXRb hcDAF ctr | hcDAF12 ag
C/C(CC(=O)Nc1ccc(Cl)c(C(F)(F)F)c1)=N\NC(=O)c1ccccc1O | 10 | 0 | 1.4* | 4 | -2 | 10* | 0 | 1
CC1CCCC(C)N1/N=C/c1ccc(O)c(O)c1 (centres undefined) | -1 | 0 | -1 | . | 1 | 0 | . | .
COc1ccc(/C=C/C(=O)C2C(=O)C=C(C)OC2=O)cc1O (centres undefined) | 6 | 0 | 1.6* | 0 | 1 | 13* | 0 | 3
Nc1ccccc1SSc1ccccc1N | 4 | -1 | 0 | 4 | 1 | 11* | 0 | 5
COc1ccccc1C(=O)NC(=O)Nc1cccc(Cl)c1 | 14* | 2 | 1 | . | 4 | 13* | 2 | 18*
CCOc1ccccc1NC(=O)CSc1nc2ccccc2nc1N1CCCC1 | 3 | -1 | 1.5* | . | 0 | 8.0* | 0 | 3
O=C(NC(=S)Nc1ncc(Br)cc1Br)c1ccccc1 | 9 | 1 | 1 | . | 1 | 8.0* | 1 | 8.7*
Cc1ccc2nc(-c3ccc(N)cc3)sc2c1 | 9 | 4.2* | 1.6* | -2 | . | 11* | 2 | 13*
CCC(=O)c1ccc(O)cc1 | 3 | 1 | -1 | -4 | 0 | -1 | . | .
CC(=NNC(=O)C(C)SC(C)C(=O)NN=C(C)c1cccnc1)c1cccnc1 (centres undefined) | -2 | -3 | -1 | . | 2 | 0 | . | .
Cc1ccc(NC(=O)CSCC(=O)Nc2ccccc2C(=O)NC2CC2)cc1 | -1 | 0 | 0 | . | 2 | -1 | . | .
CCOC(=O)c1ccc(/C=C2/C=C(c3ccccc3)N(c3ccc(Cl)c(C(=O)O)c3)C2=O)cc1 | 0 | 0 | -1 | -2 | 0 | 8.4* | 0 | -3
N/C(=N\OC(=O)c1ccc(Cl)cc1[N+](=O)[O-])c1cccnc1 | 8 | 1 | 0 | 3 | 2 | 7.0* | 0 | 6.4*
N#C/C(=C\c1ccccc1OCC(=O)O)c1nc2ccccc2[nH]1 | 5 | 1 | 0 | . | 2 | 7.8* | 0 | 4
Cc1ccc2c(C(=O)CN3CCCCC3CCO)c(C)[nH]c2c1 (centres undefined) | 0 | 0 | 0 | 3 | 1 | -1 | . | .
NC(=O)c1cc([N+](=O)[O-])ccc1NCC1CCCCC1 | 1 | 1 | -1 | . | -1 | -1 | . | .
COC(=O)[C@@H](CC(C)C)NS(=O)(=O)N(Cc1ccccc1)[C@@H](CC(C)C)C(=O)OC | -2 | -1 | -2 | . | 0 | -2 | . | .
COc1cc(/C=N/Nc2ccc3ccccc3c2)ccc1OC(=O)c1ccco1 | 5 | 0 | 0 | 0 | 1 | 6.8* | 0 | 7.5*
O=S1(=O)CC(N2CCCC2)CN1Cc1cn(Cc2ccc(F)cc2)nn1 (centres undefined) | -3 | -1 | -1 | . | . | -1 | . | .
CC(C)(C)C1CCc2c(sc3c2C(=O)NC(c2ccco2)N3)C1 (centres undefined) | 0 | -1 | 0 | -3 | 1 | 7.5* | 0 | 4
Cc1ccc(NNC(=O)c2cc(C)on2)c(C)c1 | 3 | 1 | -1 | 8 | 1 | 1 | . | .
Cc1ccc(S(=O)(=O)N2CCN(C(=O)CN3CCN(c4ccc(O)cc4)CC3)CC2)cc1 | 2 | -3 | -1 | . | 0 | -1 | . | .
Cc1[nH]c2ccccc2c1C1=NNC(=Nc2ccc(F)cc2)SC1 | 0 | -1 | 0 | -1 | 4.4* | 7.1* | 0 | 1
CCOC(=O)N(C)[C@H]1C[C@H]2c3[nH]c4ccccc4c3CCN2C(=O)[C@H]1[C@H](C)O | 5 | -1 | -1 | . | . | -3 | . | .
C[C@@H]1CN([C@@H](C)CO)C(=O)CCCn2nncc2CO[C@@H]1CN(C)C(=O)NC1CCCCC1 | 3 | 0 | -1 | . | 0 | -1 | . | .
SMILES | hgDAF-12 ag | DAX1 inh-1 | ssDAF-12 act | Wee1 stabilizer | DAX1 inh-2 | hcDAF-12 act | LXRb hcDAF ctr | hcDAF12 ag
Oc1c(C=Nc2ccccc2Cl)[nH]c2ccccc12 | 14* | 2 | 1.1* | 0 | 2 | 15* | 1 | 8.9*
CC(C)c1ccc(NC(=O)c2sccc2-n2cccc2)cc1 | 12* | 1 | 0 | 0 | 0 | 11* | 0 | 8.9*
Cn1cc(C(=O)N/N=C/C(Br)=C/c2ccccc2)ccc1=O | -1 | -1 | -1 | 3 | 0 | 7.6* | 0 | 3
Cc1ccc(-n2nc3ccc(N)cc3n2)cc1 | 7 | 3.7* | 0.9* | 2 | 1 | 13* | 2 | 6.7*
Cc1cc(N/N=C/c2ccccc2)nc(N)n1 | 1 | 0 | -1 | -1 | 1 | -1 | . | .
CCn1ncc(/C=N/NC(=O)c2cc(Cl)ccc2OC)c1C | 0 | 0 | -1 | -2 | 0 | 8.3* | 0 | 1
COc1ccccc1P(=O)(c1ccccc1)c1ccccc1 | 0 | 0 | -1 | . | -1 | -2 | . | .
Cc1ccc(CNC(=O)NCc2ccccc2)cc1 | 1 | 0 | -1 | 1 | 1 | 0 | . | .
CCCCCCCCN1C(=O)[C@H](CC(=O)N2CCCCC2)C[C@@]2(C(=O)OC)CCCCC=C12 | -1 | 0 | -1 | . | . | -1 | . | .
CC(=O)C1CCCN(C(=O)c2ccc3oc(CCc4ccccc4)nc3c2)C1 (centres undefined) | 4 | 3.9* | 1 | . | 1 | 7.0* | 0 | 3
CCN(C[C@H]1N[C@@](CC)(C(=O)OC)[C@H]2C(=O)N(Cc3ccccc3)C(=O)[C@@H]12)C(=O)C1CCCCC1 | 1 | -1 | -1 | . | 1 | 1 | . | .
Nc1ccn([C@@H]2O[C@H](CNCc3ccc(N4CCNCC4)cc3)[C@@H](O)[C@H]2O)c(=O)n1 | 8 | -1 | -2 | . | 1 | 0 | . | .
